# A selection: hits, their analogues and other compounds. The true share with any hit is near 3.5%.
# MITF primary: inhibitors of human MITF; O75030; AlphaScreen MITF homodimerization, bead proximity signal; inhibition, % at 2.6 µM; hit rate 0.91% among 650,000; in the data active means inhibition above about 50%;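 further: 0% = vehicle wells with protein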
# Target sequence (O75030 whole entry, looked up): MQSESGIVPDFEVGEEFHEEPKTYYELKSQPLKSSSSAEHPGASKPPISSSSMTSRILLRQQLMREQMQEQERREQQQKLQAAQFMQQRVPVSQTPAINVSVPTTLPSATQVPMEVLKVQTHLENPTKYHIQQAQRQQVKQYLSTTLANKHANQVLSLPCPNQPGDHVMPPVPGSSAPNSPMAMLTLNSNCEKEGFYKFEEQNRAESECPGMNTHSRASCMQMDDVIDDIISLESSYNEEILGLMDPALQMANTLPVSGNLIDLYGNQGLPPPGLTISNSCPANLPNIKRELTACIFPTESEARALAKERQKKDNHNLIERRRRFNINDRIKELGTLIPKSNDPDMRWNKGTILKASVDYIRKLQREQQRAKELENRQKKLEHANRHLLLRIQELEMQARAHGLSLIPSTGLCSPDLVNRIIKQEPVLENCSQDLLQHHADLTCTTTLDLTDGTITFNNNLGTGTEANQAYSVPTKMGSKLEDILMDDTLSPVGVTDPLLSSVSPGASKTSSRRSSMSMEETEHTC
# TEAD-YAP inh: TEAD-YAP interaction inhibition; inhibition, % at 9.12 µM; hit rate 1.4% among 640,000; HEK-TIYL cells, TEAD-Gal4/YAP UAS-luciferase luminescence; in the data active means inhibition above about 32%;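 further: 0% = median of test compound wells and 100% = reference inhibitor wells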
# GPR151 ag: activates the human receptor GPR151; PathHunter beta-arrestin GPR151 cells, luminescence; activation, % at 11.2 µM; hit rate 1% among 650,000; in the data active means activation above about 4.9%;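 further: 0% = median of compound wells and 100% = cells with positive control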
# FBW7 activator: human FBW7 E3 ligase activation, primary screen; Q969H0; AlphaScreen FBW7–phospho-cyclin E peptide binding, activator screen; normalized activity (activation), % at 26.1 µM; hit rate 0.13% among 650,000; AID 1259310; in the data active means normalized activity above about 1.9%;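 further: purified mutant Fbw7 with reduced substrate affinity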
# * = called active by the depositor.
SMILES,MITF primary,TEAD-YAP inh,GPR151 ag,FBW7 activator
CCOC(=O)NC(Nc1nc(C2CC2)cs1)(C(=O)OCC)C(F)(F)F (stereo not drawn),2.4,1.8,-1.5,0.2
CC(NCc1ccc(C(=O)O)s1)c1ccccc1 (stereo not drawn),2.4,-1.5,1.3,0.3
CN(C)c1ccc(C2C(=O)N(C3CCCCC3)CC(=O)N2Cc2cccs2)cc1 (stereo not drawn),-0.3,30.2,1.4,-0.2
Cc1ccccc1OCC(=O)Nc1ncc(Cc2ccc(Br)cc2)s1,-4.4,55.3*,1.9,0.0
Nc1cccc(-c2nc(NCCN3CCOCC3)c3ncn(-c4ccsc4)c3n2)c1,5.4,53.4*,0.3,0.0
O=C(O)c1cccc2c1NC(c1ccc([N+](=O)[O-])cc1)C1CC=CC21 (stereo not drawn),65.0*,-4.3,0.5,-0.2
CCC1=[N+](CC(=O)c2ccccc2)CCn2cccc21,11.2,-3.7,-0.8,2.5*
Cc1ccc(CCC(=O)Nc2ncc(Cc3ccccc3F)s2)o1,8.9,50.8*,0.0,0.0
Cc1cc(=O)nc2c3ccccc3n(CC(=O)NCCCc3ccccc3)n12,-2.7,0.4,-1.1,1.1
COc1ccccc1N1CCN(c2cc(NCCCO)c([N+](=O)[O-])c3nonc23)CC1,0.6,8.2,-1.3,0.6
O=C(Nc1cccc(Cl)c1N1CCN(CCc2ccccc2)CC1)c1ccc(Br)o1,-0.3,-4.0,22.8*,0.0
O=C(COC(=O)c1c2c(nc3ccccc13)CCCC2)c1ccc([N+](=O)[O-])cc1,20.1,-4.6,2.5,0.2
Cc1cc(OCc2ccc(F)cc2)c2c(C)c(Cc3ccccc3)c(=O)oc2c1,-6.5,-0.4,-0.4,0.1
CCOc1cc(C2C(C(=O)OC(C)CC)=C(C)NC3=C2C(=O)CC(C)(C)C3)ccc1OC(C)=O (stereo not drawn),0.8,14.1,-0.6,-0.1
O=C1CCCC2=C1C(c1cccs1)Nc1ccc(C(=O)c3ccccc3)cc1N2 (stereo not drawn),-3.0,54.8*,0.0,0.0
CN1NC2(CCCC2)NC1=S,-6.8,-4.7,0.6,0.0
O=C(/C=C/c1ccco1)Nc1cccc2ccccc12,13.4,-17.0,-0.6,0.1
CC(=O)C12c3ccccc3C(c3ccccc31)C1C(=O)N(c3ccc(Cl)cc3)C(=O)C12 (stereo not drawn),20.3,-18.0,0.9,0.0
N#Cc1c(-c2ccccc2F)c(C#N)c2nc3ccccc3n2c1N,-14.9,42.1*,0.5,0.3
COc1ccc(C(=O)Nn2c(C)nc3ccccc3c2=O)cc1,1.9,6.3,-1.2,0.0
CCOC(=O)c1[nH]c(C)c(C(=O)Nc2ccc(F)cc2C)c1C,8.1,46.8*,-0.1,0.0
Cc1nc2c(-c3ccc(Cl)cc3)cnn2c(N)c1-c1ccccc1,13.5,89.0*,-2.1,0.5
Cc1sc2nc(C3CCCN(C(=O)c4ccco4)C3)[nH]c(=O)c2c1C (stereo not drawn),11.7,-30.6,-0.6,0.1
Cc1ccc(-c2nnc(Cc3ccc([N+](=O)[O-])cc3)o2)cc1,21.9,60.9*,-0.6,0.3
COc1cc(OC)cc(C2=NC3(CCC(C)CC3)NC2=O)c1 (stereo not drawn),-23.0,3.6,-0.6,4.2*
SMILES,MITF primary,TEAD-YAP inh,GPR151 ag,FBW7 activator
COc1ccc(CNc2n[nH]c3nc(C)cc(C(F)(F)F)c23)c(OC)c1,3.5,-9.3,-1.1,-0.1
CCc1nc2ccccc2c2nn(CC(=O)N3CCC(C(N)=O)CC3)c(=O)n12,18.5,2.3,-0.7,0.2
CC(C)(C)c1ccc(-c2nc3cc(NC(=O)c4ccc(Br)o4)ccc3o2)cc1,-9.7,37.0*,0.1,0.3
CC1=CC(=O)C=C(C)C1=NOC(=O)c1ccc(Cl)cc1,72.6*,7.9,-0.2,0.1
Nc1nc(NCCOc2ccccc2)cc(-c2ccccc2)n1,19.3,40.9*,0.8,0.3
Cc1ccc2nc(-c3ccc(NC(=O)C4CCCN4S(C)(=O)=O)cc3)sc2c1 (stereo not drawn),13.7,49.5*,-0.9,0.2
CC(C)(C)C1CCc2c(sc(NC(=O)c3ccco3)c2C(=O)O)C1 (stereo not drawn),2.1,89.7*,-0.5,-0.1
CCc1c(C)nc(SCC(=O)c2ccc(C(=O)CSc3nc(C)c(CC)c(C)c3C#N)cc2)c(C#N)c1C,8.0,6.0,-0.7,0.2
COc1ccc(OCC(=O)N/N=C/c2ccc(O)cc2O)c(Br)c1,2.8,5.4,0.8,0.1
C=CCNC(=O)/C(C#N)=C/c1c(Oc2ccccc2C)nc2c(C)cccn2c1=O,8.6,40.7*,1.4,-0.1
Cc1ccc(-c2cn3ccccc3n2)cc1,13.9,53.0*,-8.9,0.0
CNC(=O)c1cncnc1Nc1cc(NC(=O)Cc2ccc(OC)cc2)ncc1C(F)(F)F,7.1,54.0*,1.1,-0.1

# Screens (PubChem BioAssay)
